According to PubChem BioAssay AID720706 (Broad Institute, 2013):
Out of some 350,000 compounds screened, about 5,500 (1.6%) were called active.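 The calls were made as follows: active = significant combined selectivity score with lowered wild-type GFP, culture density cut under 30%, mutant RFP and density less affected; inactive = any of these conditions unmet.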 The sample as a whole holds a higher share of actives than the screen did.

Assay: reduced GFP signal of wild-type E. coli, primary screen, bacterial rRNA inhibitor project, GFP/RFP fluorescence, OD600, single point (AID 720706)
Details: E. coli WT GFP vs humanized-ribosome RFP mutants, 24 h; GFP signal change (wild-type ribosome): stronger effect = lower value, DMSO median 0, no signal -100; OD600 change: measured here: OD600 growth, DMSO median 0, no signal -100; RFP signal change: measured here: RFP humanized mutant strains, DMSO median 0, no signal -100, concentration not given here

Row | SMILES | GFP signal change (wild-type ribosome) | OD600 change [%] | RFP signal change [%]
1 | C[C@H](CO)N1C[C@H](C)[C@H](CN(C)C(=O)C2CC2)OCc2ccccc2-c2ccccc2C1=O | 3.14% (inactive) | 2.12 | -2.73
2 | COc1ccccc1S(=O)(=O)N[C@@H]1C=C[C@H](CC(=O)N2CCN(C)CC2)O[C@@H]1CO | 3.92% (inactive) | 11.8 | -3.5
3 | CCCn1c(=S)[nH]c2ccc(C(F)(F)F)cc21 | -39% (active) | -18.3 | -4.67
4 | O=C(Nc1ccc(N2CCN(C(=O)c3ccccc3)CC2)c(Cl)c1)c1ncn[nH]1 | -24.4% (active) | -14.7 | 0.07
5 | COc1ccccc1-c1cnc2c(c1)C(=O)N([C@@H](C)CO)C[C@H](C)[C@@H](CN(C)C(C)=O)O2 | 3.59% (inactive) | 4.33 | -1.79
6 | O=S(=O)(Nc1ccc(O)c2ccccc12)c1ccc(OC(F)(F)F)cc1 | -28.6% (active) | -14.2 | -9.13
7 | O=C(N[C@@H](Cc1ccccc1)C(=O)OCc1ccccc1)c1nc[nH]c1C(=O)NC1CCNCC1 | -20.9% (active) | -8.38 | -3.23
8 | Nc1ccn([C@@H]2O[C@H](C(=O)N[C@H]3CCCCNC3=O)[C@@H](O)[C@H]2O)c(=O)n1 | 23% (inactive) | 2.48 | 2.71
9 | Cc1noc(C)c1S(=O)(=O)Nc1ccc2c(c1)C(=O)N([C@H](C)CO)C[C@H](C)[C@H](CN(C)S(=O)(=O)c1cn(C)cn1)OCCCC[C@@H](C)O2 | -2.25% (inactive) | -4.58 | -3.75
10 | Cc1ccc(C(=O)N/C(=C\c2ccc(F)cc2)C(=O)NCCN2CCOCC2)cc1 | 8.39% (inactive) | 9.73 | -0.48
11 | CN(C)C(=O)c1coc2nc3ccccc3nc12 | 12.4% (inactive) | 6.11 | -0.0205
12 | COc1cc(NC(=S)NCc2ccco2)c(OC)cc1Cl | 4.76% (inactive) | 2.73 | 1.65
13 | Cc1ccc(NC(=O)c2sc3nc(N)c(C#N)cc3c2N)cc1 | 1.14% (inactive) | 1.53 | 1.97
14 | CC(C)C[C@H](NC(=O)N1CCn2c1nc1ccccc12)C(=O)NC1CC1 | 0.495% (inactive) | 2.23 | -1.23
15 | CCC(=O)N1CC2(CN(C(=O)Nc3ccccc3F)C2)c2c([nH]c3cc(OC)ccc23)[C@H]1CO | -3.51% (inactive) | -1.81 | 1.22
16 | CCOC(=O)c1c(N)sc2c1CCCC2=O | 1.16% (inactive) | -0.897 | -0.662
17 | CC1(C)CC(=O)C=C(c2ccc(Cl)c(C(F)(F)F)c2)C1 | 2% (inactive) | -0.255 | -10.1
18 | COc1cc(C(=O)NCc2cc3cc(Cl)ccc3n2C)cc(OC)c1OC | 4.54% (inactive) | 12 | 5.4
19 | COC(=O)C1=C(C)N(Cc2ccc(C(F)(F)F)cc2)C(=NCc2ccc(C(F)(F)F)cc2)NC1c1cccc(Cl)c1 (stereo not drawn) | -29.5% (active) | -8.48 | 10.4
20 | COC(=O)c1cccc(NC(=O)c2cccc(N3C(=O)CCC3=O)c2)c1 | 0.987% (inactive) | 9.02 | 0.607
21 | COCC#Cc1ccc2c(c1)O[C@H](CN(C)Cc1ccc3c(c1)OCO3)[C@H](C)CN([C@H](C)CO)S2(=O)=O | -2.4% (inactive) | -9.34 | -0.135

Row | SMILES | GFP signal change (wild-type ribosome) | OD600 change [%] | RFP signal change [%]
22 | C=CCNC(=O)c1ccccc1NC(=O)c1ccc(Cl)c(S(=O)(=O)Nc2cccc(C)c2C)c1 | -40% (active) | -4.93 | 9.21
23 | Cc1cccc(NC(=O)c2nc(S(=O)(=O)Cc3ccccc3)ncc2Cl)c1 | -14.7% (active) | 11 | -6.12
24 | N#C[C@H]1[C@@H](c2ccc(C#CC3CCCC3)cc2)[C@H](CO)N1C(=O)Nc1ccc(F)cc1 | -20.3% (inactive) | -36.1 | 20.2
25 | COc1ccc(NS(=O)(=O)c2ccc(N3CCN(CCO)CC3)c([N+](=O)[O-])c2)cc1 | -3.32% (inactive) | 8.86 | 0.35
26 | Cc1c(C(=O)NCC2CCCO2)sc2nc(-c3ccccc3)cn12 (stereo not drawn) | -4.79% (inactive) | -21.2 | -7.98
27 | CCCNC(=O)C[C@H]1CC[C@H]2[C@@H](COC[C@H](O)CN2C(=O)Nc2c(C)noc2C)O1 | -3% (inactive) | 7.33 | -4.75
28 | COc1cccc(Nc2nc(N)c([N+](=O)[O-])c(NCc3ccco3)n2)c1 | -45.5% (active) | -19.5 | -12.3
29 | O=C(Nc1ccccc1)N1C[C@H]2[C@@H](c3ccccc31)[C@H](CO)N2Cc1ccc(F)cc1 | -4.61% (inactive) | -3.58 | 0.773
30 | COc1ccc(NC(=O)N(C)C[C@@H]2OCCCC[C@H](C)Oc3ccc(NS(=O)(=O)c4cn(C)cn4)cc3C(=O)N([C@@H](C)CO)C[C@@H]2C)cc1 | -1.73% (inactive) | -0.21 | 1.12
31 | O=C(c1ccccc1F)N1CC(=O)N2[C@H](CO)[C@@H](c3ccc(-c4cccnc4)cc3)[C@H]2C1 | 4.23% (inactive) | 20.3 | 2.58
32 | CO[C@H]1CN(C)C(=O)c2ccc(NC(C)=O)cc2OC[C@@H](C)N(C(=O)CN(C)C)C[C@@H]1C | -1.24% (inactive) | 6.54 | -4.25
33 | CN1c2ccc([N+](=O)[O-])cc2C(C)(C)C12C=Cc1cc(C(=O)O)ccc1O2 (stereo not drawn) | -34.2% (active) | -21.4 | -10.7
34 | CC(C)CNc1ncnc2c1cnn2Cc1ccc(Cl)cc1 | -36.1% (active) | -17.1 | -0.858
35 | Clc1ccc(C[n+]2cc(-c3ccc(Cl)cc3)n3c2CCC3)cc1 | -41.8% (inactive) | -50.2 | -12.3
36 | COc1ccccc1C(=O)Nc1ccc2c(c1)C(=O)N(C)C[C@@H](OC)[C@@H](C)CN(CC1CC1)[C@@H](C)CO2 | -1.52% (inactive) | -3.13 | 0.12
37 | COc1cccc(C(=O)N2C[C@@H]3[C@H](c4ccccc42)[C@H](CO)N3Cc2ccccc2F)c1 | -8.84% (inactive) | -21.6 | 1.94
38 | CC(C)C#Cc1ccc2c(c1)O[C@@H](CN(C)C(=O)CN(C)C)[C@@H](C)CN([C@H](C)CO)S2(=O)=O | 2.76% (inactive) | 1.18 | -1.07
39 | O=C(c1cccc(F)c1)N1CC(=O)N2[C@H](C1)[C@@H](c1ccc(C#Cc3ccc(F)cc3)cc1)[C@@H]2CO | 1.74% (inactive) | -7.67 | 4.35
40 | Cc1ccc(/C(N)=N/OC(=O)COc2ccc(Cl)c(C)c2)cc1 | 6.91% (inactive) | 1.73 | -7.27
41 | CCOC(=O)C(=Cc1ccccc1OC)C(=O)OCC | -1.94% (inactive) | -6.41 | -3.6
